HCMV antiviral: qHTS Assay for inhibitors of the human cytomegalovirus (HCMV); actives 4.5% (n = 410,000); activity change, negative = inhibition, % at 57.5 µM; HFF cells, HCMV-luciferase reporter, 72 h; stronger effect = lower value; AID 1259415, 2018; in the data active = activity change below about -60%; inconclusive = no clear call, values can overlap the other calls; inactive = above about -39%
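Two compound doses tested in HFFs infected with HCMV-luciferase, MOI 1 PFU/cell, 72 h at 37C. Lysate luminescence read with OneGlo; data normalized against buffer-only and 10uM Salinomycin inhibitor controls.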
MARV entry inh: qHTS for inhibitors of binding or entry into cells for Marburg Virus | Potency, µM (top dose mostly 37.8 µM), inactives show at the top dose activity change, negative = inhibition, hits mostly inhibitors | actives 1.8% (n = 300,000) | AID 540276, 2011 | Marburg virus pseudotyped entry inhibition, cell reporter; calls by dose curve; tested in HEK293 cells; also: potency is read from the fitted curve at half-maximal effect
HCV inhibitor: qHTS Assay for Inhibitors of Hepatitis C Virus (HCV) | Huh7.5.1 HCVcc-Cre infection, luciferase reporter, 44 h | Potency, µM (highest dose often 41.8 µM), for inactives: top-dose activity change, negative = inhibition, actives largely listed as inhibitors | actives 3.4% (n = 340,000); also: potency is read from the fitted curve at half-maximal effect
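A cell-based infection assay in which seeded cells (1,000 per well) receive test compound after 4 h, are inoculated with HCVcc-Cre at approximately 0.5 moi, and are incubated 44 h before luminescence detection.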
LASV entry inh: qHTS for Inhibitors of binding or entry into cells for Lassa Virus; Lassa virus pseudotype entry inhibition, cell reporter; Potency, µM (titrated, usually from 37.9 µM), without a hit: at the highest dose activity change, negative = inhibition, usual class: inhibitors; actives 1.2% (n = 300,000); calls by dose curve; tested in HEK293 cells; also: potency is read from the fitted curve at half-maximal effect; nearly all actives have a fitted effect of over 50% in size
Pf growth 48h: Primary qHTS for delayed death inhibitors of the malarial parasite plastid, 48 hour incubation | AID 504832, 2011 | Potency, µM (doses to about 28.7 µM), without a hit: at the top dose activity change, negative = inhibition, actives largely listed as inhibitors | actives 5.9% (n = 310,000) | P. falciparum luciferase growth in erythrocytes, 48 h; also: potency is read from the fitted curve at half-maximal effect
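Erythrocytes infected with P. falciparum carrying an integrated firefly luciferase reporter (2% hematocrit, 0.1% parasitemia final) were exposed to compounds in RPMI 1640 with 0.5% Albumax at 37 C, 5% CO2. Growth inhibition was scored as reduced luminescence.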
Pf growth 96h: Primary qHTS for delayed death inhibitors of the malarial parasite plastid, 96 hour incubation. Potency, µM (top dose mostly 28.7 µM), inactives show at the top dose activity change, negative = inhibition, usual class: inhibitors. AID 504834, 2011. P. falciparum luciferase reporter growth, 96 h. actives 6.9% (n = 320,000); also: potency is read from the fitted curve at half-maximal effect
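Two-generation exposure (96 h) targets delayed-death phenotype. Reporter parasites carrying integrated firefly luciferase, in red cells at 2% hematocrit and 0.05% parasitemia final, kept at 37 C, 5% CO2; luminescence loss indicates inhibition.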
Numbers without * were called inactive; i = inactive; ? = inconclusive; / = no result shown; [ ] = remark or other dose. An excerpt weighted towards active compounds, which were near 14% of everything screened. Unless noted, calls follow the shape of the dose curve; as a rule, active = well fitted inhibition curve with a large enough effect; inconclusive = small, poorly fitted or top-dose-only effect, or another doubt; inactive = no such curve, though single readings can be large or run the other way. % is scaled to controls: 0 for no effect and ±100 for the full control effect.

SMILES	HCMV antiviral	MARV entry inh	HCV inhibitor	LASV entry inh	Pf growth 48h	Pf growth 96h
CCOc1ccc2cc(C#N)c(SCC(=O)NC(C)CC)nc2c1 (stereo not drawn)	/	5.5%	/	/	3.1%	7.38µM*
COc1ccccc1NC(=O)CCCN1C(=O)C2CC=CCC2C1=O (stereo not drawn)	38.3	4.8%	/	13.6%	9.2%	6.57µM*
COc1cc(/C=C(/C(=O)O)c2ccc(-c3ccccc3)cc2)cc(OC)c1OC	-26.1	?	-4.2%	-9.9%[46.1 µM]	-22.9%	-13.1%
Cc1[nH]n2c(=O)cc(C(C)(C)C)nc2c1-c1ccccc1	-61.6*	?	10µM*	10µM*	?	-5.6%
COC(=O)c1c(SCC(=O)Nc2cc(C)cc(C)c2)[nH]c2ccccc2c1=O	?	13.8%[46.1 µM]	/	6.4%[46.1 µM]	/	/
Cc1[nH]n2c(=O)cc(-c3ccc([N+](=O)[O-])cc3)nc2c1-c1ccccc1	41.9	?	10µM*	?	/	/
CCNC(=O)C1(C)CCN(C(=O)c2ccc(OC)cc2OC)C1 (stereo not drawn)	9.5	/	/	/	/	/
CC(C)[C@H](NC(=O)[C@H](Cc1ccccc1)n1c(=O)[nH]c2ccccc2c1=O)C(=O)N1CCC[C@@H]1C(=O)O	16.1	/	24.6%	/	21.8%	14.0%
COc1cc(NC(=O)CN(c2cc(C)cc(C)c2)S(=O)(=O)c2c(C)[nH]c(=O)[nH]c2=O)cc(OC)c1	-31.5	0.7%[46.1 µM]	4.6%	0.0%[46.1 µM]	-4.9%	?
Cc1[nH]n2c(=O)cc(C(C)C)nc2c1-c1ccccc1	41.6	?	-23.4%	-10.8%	-0.7%	-12.2%
Cc1ccc(CNC(=O)c2nc(SCc3ccccc3C)ncc2Cl)cc1	0.4	6.7%[46.1 µM]	/	-0.9%[46.1 µM]	/	/
N#CC1=C2SC=C(c3ccc(Br)cc3)N2CCCC1=O	-3.1	?	11.2µM*	3.2%[46.1 µM]	155.3%	244.3%
COc1ccc(CN2CCN(Cc3ccccc3C(F)(F)F)CC2)c(OC)c1	?	11.2µM*	-16.5%	?	10.1%[0.00184 µM]	-0.7%
Fc1ccccc1C1c2[nH]c3ccccc3c2CCN1CCCn1cccn1 (stereo not drawn)	84.2	?	3.3%	10.7%[46.1 µM]	?	8.2%
COc1ccc(C(O)c2ncc(-c3ccccc3)[nH]2)cc1 (stereo not drawn)	27.6	/	/	/	/	/
Cc1cccc(N/N=C(\C#N)S(=O)(=O)C(C)(C)C)c1	8.1	-15.3%[46.1 µM]	16.9%	-30.3%	0.0%	64.4%
CC(=O)c1nnn(-c2cccc([N+](=O)[O-])c2)c1C	8.8	5.0%[46.1 µM]	-1.4%	3.1%	32.9%	23.4%
O=c1cc(CO)oc(C(Nc2ccccn2)c2ccccc2Cl)c1O (stereo not drawn)	6.4	-16.1%[46.1 µM]	1.9%	-14.7%[46.1 µM]	?	?
Cc1ccc(S(=O)(=O)NC(C(=O)OCC(=O)NC2CCS(=O)(=O)C2)C(C)C)cc1 (stereo not drawn)	-2.0	24.1%	10.1%	12.3%	14.3%	10.4µM*
CN(c1ccccc1)S(=O)(=O)c1ccc(NC(=O)c2ccccc2C(=O)O)cc1	-17.9	?	2.3%	21.8%[46.1 µM]	/	/
Cc1ccccc1-c1noc(-c2ccccc2OCC(=O)Nc2cccc([N+](=O)[O-])c2)n1	16.6	-16.2%[46.1 µM]	/	2.1%[46.1 µM]	/	/
O=C(Nc1ccc(N2CCOCC2)cc1)c1ccc([N+](=O)[O-])o1	-103.0*	?	?	-28.0%[46.1 µM]	19.2%	21.3%
COc1ccc(OC(=O)c2nc(SCc3ccccc3C)ncc2Cl)cc1	1.3	?	/	16.4%[46.1 µM]	/	/
Cc1ccccc1CN1CCN(Cc2ccccc2C(F)(F)F)CC1	-10.7	4.4%	9.9%	?	/	1.8%
CCOC(=O)C1=C(c2ccccc2)c2ccccc2N(S(=O)(=O)C(F)(F)F)C1C(=O)OCC (stereo not drawn)	-15.7	/	2.82µM*	/	/	/
SMILES	HCMV antiviral	MARV entry inh	HCV inhibitor	LASV entry inh	Pf growth 48h	Pf growth 96h
Cc1cc(C)c2ccc(=O)n(CC(=O)N/N=C/c3ccccc3Cl)c2n1	-36.7	-8.0%[46.1 µM]	-2.1%	1.1%[46.1 µM]	2.62µM*	4.2%
Cc1cc(Br)cn2c(CC(C)(C)C)c(-c3cccc(Cl)c3)nc12	6.8	/	/	/	/	/
Cc1ccc(Cn2ncc(Cl)c(Cl)c2=O)cc1	-9.9	?	11.2µM*	?	-2.2%	?
CS(=O)(=O)c1ccc(C(=O)OCC(=O)NC(=O)C2COc3ccccc3O2)cc1[N+](=O)[O-] (stereo not drawn)	26.9	-25.8%	?	-11.7%	/	/
Cc1cccc(N2C(=O)CSC2c2cccnc2)c1 (stereo not drawn)	-10.6	15.0%	20.9%	-3.3%	/	-7.5%
O=S(=O)(NCCc1nnc2ccc(SCc3ccccc3Cl)nn12)c1ccccc1	-15.8	/	/	-24.3%[46.1 µM]	/	/
COc1ccc(CCNc2nc(SCc3ccc(F)cc3)nc3ccccc23)cc1OC	2.7	/	/	-9.3%[46.1 µM]	/	/
O=S(=O)(c1ccc2c(c1)nc(COc1ccc(Cl)cc1)n2CC1CCCO1)N1CCOCC1 (stereo not drawn)	-20.7	?	-29.5%	?	?	11.7µM*
CC1CCN(S(=O)(=O)c2ccc3c(c2)N(CC(=O)NCCCN2CCCC(C)C2)C(=O)CO3)CC1 (stereo not drawn)	-34.1	/	4.1%	/	-15.1%	11.7µM*
Cc1cc(NC(=O)CSc2nc3ccsc3c(=O)n2CCCCC(=O)O)no1	23.2	26.3%	22.9%	-5.9%	12.2%	4.65µM*
CN1CCN(c2ccc(-c3ccc4ccccc4n3)cc2)CC1	-92.1*	?	15.8µM*	?	-45.5%	i[5.75 µM]
Cc1ccc(C[C@H]2CC(=O)N(c3ccc4c(c3)OCCO4)C2=O)cc1	/	10.6%[46.1 µM]	/	/	/	/
CCOC(=O)c1c(C)n(C)c2cc(Br)c(C)cc12	-34.4	-11.7%	8.91µM*	15.1%	/	16.3%
COc1ccc(C(=O)C(Cc2ccccc2)N(C)C)cc1 (stereo not drawn)	-4.6	2.5%	-2.8%	13.7%	?	1.31µM*
CCCCNC(=O)CSc1cc(=O)n(C)c2ccccc12	-36.9	-7.7%	-18.4%	-6.5%	11.3%	0.208µM*
O=C(c1ccccc1)N1CCN(c2nc3ccc([N+](=O)[O-])cc3s2)CC1	-66.6*	/	?	/	-3.5%	-19.5%
Cc1ccc(Cl)cc1N1CCN(C(c2ccc(C#N)cc2)c2nnnn2C2CCCC2)CC1 (stereo not drawn)	?	5.8µM*	8.2%	-18.4%	2.33µM*	2.1%
O=C(CCC(=O)NNC(=O)COc1ccc(Br)cc1Br)NCc1ccccc1	2.3	24.0%[46.1 µM]	4.4%	3.9%	19.3%	34.1%
CCc1ccccc1NC(=O)c1ccc(-n2c(C)ccc2C)cc1	49.0	?	?	?	?	14.7µM*
CCOC(=O)c1ccc(N=c2sc(C(=O)OC)cc(=O)n2-c2ccc(C(=O)OCC)cc2)cc1	195.0	-12.5%	10µM*	-13.8%	?	15.2%
COc1ccc(NC(=O)CCNS(=O)(=O)c2ccc3c(c2)CC(C)N3C(=O)C2CC2)cc1 (stereo not drawn)	-24.9	/	2.5%	/	?	?
COc1ccc(-c2ccc([C@H]3[C@H]4C=CC[C@@H](C)[C@@H]4C(=O)N3Cc3ccccc3)c(F)c2)cc1C	27.1	/	20.4%	/	10.4µM*	?
CCCN1C(=O)c2cc(C(=O)NC3CCCC3)ccc2C1O (stereo not drawn)	-22.4	/	-2.7%	/	/	?

Bioassay records: PubChem, National Center for Advancing Translational Sciences (NCATS)
